{"source": "PubChem BioAssay AID1347416", "about": "(National Center for Advancing Translational Sciences (NCATS), 2020)", "note": "In all, about 4,100 compounds went through this assay and about 1,600 (39%) were called active. About 25% were inconclusive and are not listed. Calls follow the shape of the dose curve; as a rule, active = well fitted inhibition curve with a large enough effect; inconclusive = small, poorly fitted or top-dose-only effect; inactive = no such curve, though single readings can be large or run the other way. Some of the results follow. Potency is read from the fitted curve at half-maximal effect."}
{"assay": "qHTS Validation assay for Inhibitors of Plasmodium falciparum Dd2 growth in vitro; also: nearly all actives have a fitted effect of over 70% in size", "settings": "P. falciparum Dd2 in RBCs, SYBR Green growth, 72 h; series mostly up to 28.7 µM", "procedure,_shortened": "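P. falciparum Dd2-infected red blood cells (2.5% hematocrit, 0.3% parasitemia) grown 72 h at 37 °C under 5% O2 with compounds in a titration, 29 uM to 0.5 nM final. Growth read as SYBR Green-1 fluorescence after ~16 h lysis; artesunate 300 nM as positive control.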"}
{"molecule": "O=C(Nc1ccc2c(N3CCCCC3)ncnc2c1)c1cc(F)cc(F)c1", "Potency": "1.88 µM (active)"}
{"molecule": "O[C@H]1CC[C@@H](Cc2cc(COc3ccccc3)on2)O[C@@H]1CNCc1cccc(Cl)c1", "Potency": "2.11 µM (active)"}
{"molecule": "CCN(CC)CCNC(=O)c1ccc(NC(=O)c2ccc(S(=O)(=O)N3CCCCCC3)cc2)cc1", "Potency": "8.41 µM (active)"}
{"molecule": "CCOC(=O)c1c(NC(=O)c2ccccc2)sc2c(O)c(CN(CC)CC)ccc12", "Potency": "0.15 µM (active)"}
{"molecule": "Cc1cnc(C(=O)N[C@@H]2CCC[C@@H]2C(=O)NCc2ccc3c(c2)OCO3)cn1", "Potency": "inactive"}
{"molecule": "COc1ccccc1-c1nnc2sc(COc3ccc(F)cc3)nn12", "Potency": "inactive"}
{"molecule": "CN1CCN(C(=O)c2ccc3c(c2)N(Cc2ccc(C(F)(F)F)cc2)C(=O)c2ccccc2S3)CC1", "Potency": "0.531 µM (active)"}
{"molecule": "Cc1nc(CCNC(=O)C2CC2)no1", "Potency": "inactive"}
{"molecule": "Oc1[nH]c2ccccc2c1N=NC(=S)N1CCOCC1", "Potency": "2.11 µM (active)"}
{"molecule": "CCN1C(=O)C2CC3(CCN(C(=O)CCc4nc5ccccc5[nH]4)CC3)CN2C1=O", "note": "(centres undefined)", "Potency": "inactive"}
{"molecule": "CNC(=O)[C@H]1C[C@H](Oc2ccccc2)CN1C(=O)CCc1nc2ccccc2[nH]1", "Potency": "inactive"}
{"molecule": "Cc1nc(NCc2ccccc2)[nH]c(=O)c1CCC(C)C", "Potency": "inactive"}
{"molecule": "Cc1ccsc1C(=O)Nc1cccc(-c2nnc3n2CCCC3)c1", "Potency": "inactive"}
{"molecule": "COCCNC(=O)c1nc(-c2ccc([S+](C)(=O)[O-])cc2)c2ccccn12", "Potency": "inactive"}
{"molecule": "COc1ccc(C(C)NC(=S)NC2CCCC2)cc1OC", "note": "(centres undefined)", "Potency": "6.68 µM (active)"}
{"molecule": "CCC(=O)N(C1CCOCC1)C1CCN(Cc2cc(F)ccc2F)CC1", "Potency": "inactive"}
{"molecule": "CC(C)(C)OC(=O)N1CCC(CNC(=O)c2ccc(F)cc2)CC1", "Potency": "inactive"}
{"molecule": "COc1cccc(-c2nc(-c3c(C)noc3C)cc3c2cc(C)n3CCN(C)C)c1", "Potency": "17.2 µM (active)"}
{"molecule": "CC(C)C(=O)OCC(=O)[C@@]12O[C@H](C3CCCCC3)O[C@@H]1C[C@H]1[C@@H]3CCC4=CC(=O)C=C[C@]4(C)[C@H]3[C@@H](O)C[C@@]12C", "Potency": "2.66 µM (active)"}
{"molecule": "COc1cccc([S+](=O)([O-])N2CCC3(CC2)C(=NC2CCCCC2)NC(=O)N3c2cc(F)cc(F)c2)c1", "Potency": "inactive"}
{"molecule": "COc1cccc(C2=C(C(C)=O)Sc3nnc(C4CCCCC4)n3N2C(C)=O)c1", "Potency": "4.73 µM (active)"}
{"molecule": "Cc1cccc(C(=O)NC2CCN(c3cc(-c4ccc(Cl)cc4)[nH]n3)C2)c1", "note": "(centres undefined)", "Potency": "inactive"}
{"molecule": "C/C(=N\\NC(=O)c1cccc(Br)c1)c1ccccn1", "Potency": "4.73 µM (active)"}
{"molecule": "CCOC(=O)c1cc(C)n(CC2CCC(C(=O)Nc3cccc(Cl)c3)CC2)c1C", "note": "(centres undefined)", "Potency": "8.41 µM (active)"}
{"molecule": "COc1cccc(CN2CCCC(N3CCN(c4cccc(C(F)(F)F)c4)CC3)C2)c1O", "note": "(centres undefined)", "Potency": "0.842 µM (active)"}
{"molecule": "COc1cccc(C2C(C(=O)Nc3ccc(C)cc3C)=C(C)Nc3c(C(=O)Nc4ccccc4)cnn32)c1", "note": "(centres undefined)", "Potency": "2.11 µM (active)"}
{"molecule": "COc1cc(NC(=O)CSc2nc(-c3ccc(C(C)C)cc3)no2)cc(OC)c1", "Potency": "0.842 µM (active)"}
{"molecule": "Cc1cccc(CN2CCCC(O)(CNCc3ncccc3C)C2=O)c1", "note": "(centres undefined)", "Potency": "16.8 µM (active)"}
{"molecule": "CC1(CNc2ccccc2)COc2ccc(C(=O)NCc3cccs3)cc2N1", "note": "(centres undefined)", "Potency": "inactive"}
{"molecule": "CCc1ccc(CN(Cc2ccco2)C(=O)c2cc(-c3ccc(Cl)cc3)on2)cc1", "Potency": "inactive"}
{"molecule": "CCCn1c(SCC(=O)Nc2cc(Cl)ccc2Cl)n[nH]c1=O", "Potency": "5.31 µM (active)"}
{"molecule": "O=C1COc2ccc(-c3ccsc3)nc2CN1", "Potency": "inactive"}
{"molecule": "CCc1cccc(-n2c(=O)c3cccnc3n2CC(=O)NCc2ccccc2)c1", "Potency": "1.68 µM (active)"}
{"molecule": "Cc1ccc(C2Cn3nnc(-c4noc(CNC(=O)c5ccccc5)n4)c3CO2)cc1", "note": "(centres undefined)", "Potency": "inactive"}
{"molecule": "CCn1ncc(Br)c1C(=O)Nc1sc2c(c1C(N)=O)CCC2", "Potency": "inactive"}
{"molecule": "Cc1cccnc1NC(=O)COc1ccc2oc3c(c2c1)CCCC3", "Potency": "inactive"}
{"molecule": "CCN(CC)C(=O)C[C@@H]1c2nc(NC(=O)c3cccc(F)c3)sc2C[C@@H]2[C@](C)(CO)[C@H](O)CC[C@]21C", "Potency": "9.44 µM (active)"}
{"molecule": "COc1ccc(-c2cc(C(F)(F)F)nc(SCCC(=O)Nc3cc(C)ccc3O)n2)cc1", "Potency": "1.88 µM (active)"}
{"molecule": "O=C(COc1ccc(-c2nnc3n2CCCC3)cc1)Nc1cccc(Br)c1", "Potency": "inactive"}
{"molecule": "Cc1cc(N2CCC(C)CC2)nc(-n2nc(C)cc2C)n1", "Potency": "2.99 µM (active)"}
{"molecule": "Fc1ccc(N2CCCN(CC3[C@H]4CNC[C@@H]34)CC2)cc1", "note": "(some centres undefined)", "Potency": "8.41 µM (active)"}
{"molecule": "Cc1noc(C)c1-c1cc2c(cc(-c3ccccc3)n2C)c(-c2cccnc2)n1", "Potency": "10.9 µM (active)"}
{"molecule": "Cc1cc(Nc2cc(Cl)cc(Cl)c2)nc(N)n1", "Potency": "6.68 µM (active)"}
{"molecule": "O=C1NCc2ccccc2CC12CCN(Cc1ccccc1F)CC2", "Potency": "inactive"}
{"molecule": "Cc1nn(-c2ccccc2)c(C)c1/C=N/Nc1nc2ccccc2[nH]1", "Potency": "1.5 µM (active)"}
{"molecule": "CC(C)C[C@@H](NC(=O)[C@@H](O)[C@H](N)Cc1ccccc1)C(=O)O", "Potency": "2.99 µM (active)"}
{"molecule": "O=c1c(-c2ccc(Br)cc2)coc2c(CN3CCCCC3)c(O)ccc12", "Potency": "2.11 µM (active)"}
{"molecule": "O=C(NC(=S)Nc1ccc(NC(=O)c2cccs2)cc1)c1ccco1", "Potency": "9.44 µM (active)"}
{"molecule": "c1ccc(-c2nc(N3CCCCCC3)c3ccccc3n2)nc1", "Potency": "1.68 µM (active)"}
{"molecule": "CCCNC(=O)Nc1ccc(OC2CCN(C(=O)CC)C2)nc1", "note": "(centres undefined)", "Potency": "inactive"}
{"molecule": "O[C@H]1CC[C@@H](Cc2cc(-c3ccc(F)cc3)on2)O[C@@H]1CNC1CCCCC1", "Potency": "2.43 µM (active)"}
{"molecule": "CCS(=O)(=O)c1ccc2oc(Nc3cc(C)cc(C)c3)nc2c1", "Potency": "inactive"}
{"molecule": "CC(C)OC(=O)c1cccc(NC(=O)Cn2nnc3sc4c(c3c2=O)CCCC4)c1", "Potency": "inactive"}
{"molecule": "N=c1ccn(Cc2c(Cl)cccc2Cl)cc1", "Potency": "inactive"}
{"molecule": "Cc1cccc(-c2cc3nc(C)c(C)c(NCCCn4ccnc4)n3n2)c1", "Potency": "5.31 µM (active)"}
{"molecule": "CCn1c2c(c(=N)c3c1CCC3)CCCC2", "Potency": "13.3 µM (active)"}
{"molecule": "C#CCN1c2ccccc2Sc2cccnc21", "Potency": "6.68 µM (active)"}
{"molecule": "Cc1cccc(OCCSc2nc3ccc(NC(=O)c4cccs4)cc3s2)c1", "Potency": "9.44 µM (active)"}
{"molecule": "COc1cc(NC2CCCCC2O)c2nc(-c3ccc(Cl)cc3)ccc2c1", "note": "(centres undefined)", "Potency": "5.31 µM (active)"}
